A selection: hits, their analogues and other compounds. The true share with any hit is near 4.8%.
STAT1 act: STAT1 signaling activation; NIH 3T3 STAT1-luciferase reporter, IFN-gamma, luminescence; 100% = IFN-gamma alone, no compound; activation (% of control), % at 5.5 µM; 2.6% of 200,000 active; AID 932;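 active = activation above the screen-wide mean activation plus 3 SD, cut at about 130% in these data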;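 also: raw ratio to IFN-gamma control signal so 100% means no change and 0% no light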
APP transl inh: APP translation inhibition; AID 1285; 0.82% of 190,000 active; inhibition, % at 2 µM; SH-SY5Y APP 5'UTR-luciferase reporter, luminescence;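 active = inhibition above a set limit, derived from the sample mean plus 3 SD, cut at about 45% in these data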
Wee1 stabilizer: human Wee1 degradation inhibition, primary screen; P30291; HeLa Luc-Wee1K328M stability, luciferase luminescence; 100% = proteasome inhibitor MG132 effect; reporter increase, % at 5 µM; 1.2% of 220,000 active;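 active = activation above the mean of all tested compounds plus 3 SD, set per screening run, cut at about 8.8% in these data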;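 also: cells exposed to compound for 20 h before luminescence read; 0% = DMSO alone and 100% = MG132 at 30 µM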
NF-kB neuron act: raises NF-kB expression in human neuronal cells. NF-kB reporter expression; active compounds read high. fold change at 12.5 µM. 1.6% of 190,000 active; in the data active = fold change above about 3.3
Hsp70 activator: switches on Hsp70 transcription. HeLa Hsp70 promoter luciferase reporter, luminescence; scaled: vehicle 0, proteasome-inhibitor control 100%. activation, % at 10 µM. 0.04% of 200,000 active. AID 1203;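 active = activation above the mean across all tested compounds plus 3 SD, cutoff set per campaign, cut at about 5.5% in these data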;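 also: 100% = MG132 at 30 µM as the positive control and 0% = DMSO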
APP 5'UTR act: activates APP 5'UTR luciferase reporter | SH-SY5Y APP 5'UTR luciferase reporter, luminescence; zero percent = DMSO vehicle wells | activation, % at 2 µM | 1% of 190,000 active | AID 1276;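 active = activation above a set limit, based on mean plus 3 SD of controls, cut at about 140% in these data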
An asterisk follows results filed as active; x = no result given.

SMILES	STAT1 act	APP transl inh	Wee1 stabilizer	NF-kB neuron act	Hsp70 activator	APP 5'UTR act
CC(C)c1cc(C(=O)NCCc2ccccc2)no1	133*	-75	6	2.2	0	75
CCOC(=O)N1CCN(c2ncnc3c2cnn3-c2ccc(OC)cc2)CC1	106	-4	1	x	0	4
C=CCC1(O)C(=O)Nc2ccccc21 (configuration not stated)	104	-7	0	1.1	0	7
CCCC[C@H](CN(N=O)[C@@H](Cc1ccccc1)CN(C)N=O)N(CCc1ccccc1)N=O	100	5	8	0.67	0	-5
CCCNC(=S)N1CCC(NC(=O)C2CCCCC2)CC1	96	9	10*	1	0	-9
Cc1ccc(-n2nnc(-c3cc4ccccc4n3C)n2)cc1	108	-122	3	1.2	0	122
O=C(C1=C(O)C(=O)N(Cc2ccco2)C1c1cccnc1)c1cc2ccccc2o1 (configuration not stated)	72	-6	5	1.4	0	6
CCCC(=O)c1c(NCCO)cc(C)oc1=O	90	-3	8.9*	1.9	0	3
COC(=O)C(C(=O)OC)c1ccc(NC(=O)c2cccc(Cl)c2)cc1	110	-47	-1	1.2	0	47
COc1ccccc1CN=C1Nc2ccccc2CS1	126	-50	0	2.5	1	50
COc1ccc(C(=O)Nc2ccc([N+](=O)[O-])cn2)c(OC)c1	148*	-143	4	4.4*	0	143*
CCOc1ccccc1N(C)C(=O)C1CCN(S(=O)(=O)c2cccc3nonc23)CC1	95	63*	0	0.8	0	-63
COc1ccc(CNc2ccc(Br)cc2)cc1	128	-18	10*	3.1	0	18
COc1ccc(NC(=O)C=C(C)C)cc1Cl	125	-153	0	4.7*	0	153*
COC(=O)c1c(-c2ccncc2)csc1NC(=O)c1ccoc1C	136*	-29	0	2.5	0	29
Cc1cc(C(=O)CSc2nnnn2C)c(C)n1CCc1ccc(F)cc1	103	6	-3	1.6	0	-6
CC(C)CCn1cnc2c(cnn2-c2ccc(F)cc2)c1=O	130*	-18	5	1.8	0	18
Cc1ccc(Cl)cc1N1CCN(C(=O)CSc2nnc3n2C(C)(C)Cc2ccccc2-3)CC1	80	7	0	0.39	0	-7
N#CCc1cc2ccc3cccc4ccc(c1)c2c34	x	x	22*	x	x	x
Cc1cc(Cl)ccc1OCC(=O)NNC(=O)c1cnccn1	98	13	2	0.92	0	-13
Cn1c(=NC(=O)CCl)sc2ccccc21	92	25	-2	0.13	0	-25
CCc1cccc(C)c1N(C(=O)Cn1c(COC)nc2ccccc21)C(C)COC (configuration not stated)	95	x	3	0.96	0	x
O=C(c1sc2ccccc2c1Cl)N(Cc1ccccc1)C1CCS(=O)(=O)C1 (configuration not stated)	101	-2	1	0.85	0	2
O=C(CSCc1ccccc1F)NCc1ccccc1	133*	-12	-1	1.9	0	12
C=CCSC(=C(C#N)C#N)c1cc2c([nH]1)CCCC2	95	-16	-2	7.3*	1	16
SMILES	STAT1 act	APP transl inh	Wee1 stabilizer	NF-kB neuron act	Hsp70 activator	APP 5'UTR act
CCC(C)NC(=O)c1c(N)n(/N=C/c2cccnc2)c2nc3ccccc3nc12 (configuration not stated)	101	-8	2	0.45	0	8
COc1ccc(NC(=O)CSc2nnc(-c3cccnc3)n2C)cc1	x	x	-1	x	x	x
CC(=O)c1c(C)[nH]c(C(=O)NCc2cccs2)c1C	98	-8	1	1.2	0	8
COc1ccc(NC(=O)Cn2nnc(-c3ccc(CN4CCOCC4)cc3)n2)c(OC)c1	104	-3	0	1	0	3
Clc1ccc(-n2ncc3c(NCc4cccs4)ncnc32)cc1	134*	-126	5	2.8	0	126
C/C(=N\Nc1ccccn1)c1ccc(S(=O)(=O)NCc2ccco2)cc1	103	4	-3	0.8	0	-4
COc1ccc2nc(SCc3cccc(C)c3)nc(C)c2c1	130*	-73	4	3.5*	0	73
O=C(Nc1nc2nccc(-c3ccccc3)n2n1)c1ccc(F)cc1	89	-12	4	1	0	12

Source: PubChem BioAssay (several laboratories)
